Data taken from PubChem BioAssay AID1159580 (chemical genetic matrix, 2015).
“And” between values parts separate entries of the source, which are not always exact repeats. Equal entries are not always repeated. Among all 5,500 compounds or so, about 2,000 (36%) were called active. Inconclusive results (about 18%) are left out. Cut-off read from the data, not from the text of the source: active = normalized growth mostly below about 0.91 (no sharp cut-off); inconclusive = no clear call, values can overlap the other calls; inactive = mostly above about 0.92. The list shows a part of the results.

Test: chemical genetic growth profiling, strain panel (AID 1159580);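 note: tested at 20 µM; growth read once vehicle control cultures reached saturation at 30 °C; 1 = growth at the plate median or of vehicle wells; lower values mean less growth of the strain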
Conditions: S. cerevisiae deletion strains, growth OD

Measured: normalized growth

CC(=O)Oc1cc(OC(C)=O)c2c(c1)O[C@H](c1ccc(OC(C)=O)c(OC(C)=O)c1)[C@H](OC(C)=O)C2
inactive: locus YAL013W, strain DEP1, hits give low values 1.01 | locus YAL021C, strain ccr4, hits give low values 1 | locus YAL026C, strain drs2, hits give low values 1.01 | locus YAL030W, strain snc1, hits give low values 1 | locus YBL061C, strain skt5, hits give low values 0.994 | locus YBR009C, strain hhf1, hits give low values 0.965 | locus YBR021W, strain FUR4, hits give low values 1 | locus YBR023C, strain chs3, hits give low values 0.998 | locus YBR171W, strain sec66, hits give low values 0.999 | locus YBR229C, strain ROT2, hits give low values 1.01 | locus YBR231C, strain swc5, hits give low values 1.01 | locus YBR279W, strain paf1, hits give low values 0.985 | locus YCL011C, strain gbp2, hits give low values 0.982 | locus YCL016C, strain dcc1, hits give low values 0.971 | locus YCL029C, strain bik1, hits give low values 1.02 | locus YCL061C, strain MRC1, hits give low values 0.999 | locus YCL069W, strain vba3, hits give low values 1 | locus YCR088W, strain abp1, hits give low values 1 | locus YDL005C, strain med2, hits give low values 1.01 | locus YDL035C, strain GPR1, hits give low values 1.01 | locus YDL040C, strain nat1, hits give low values 1 | locus YDL074C, strain BRE1, hits give low values 1.01 | locus YDL101C, strain DUN1, hits give low values 1.01 | locus YDL185W, strain tfp1, hits give low values 1.03 | locus YDL192W, strain arf1, hits give low values 1.02 | locus YDR001C, strain nth1, hits give low values 0.999 | locus YDR069C, strain doa4, hits give low values 1 | locus YDR101C, strain arx1, hits give low values 1.02 | locus YDR137W, strain rgp1, hits give low values 1.02 | locus YDR159W, strain sac3, hits give low values 1.02 | locus YDR162C, strain NBP2, hits give low values 1 | locus YDR195W, strain ref2 1.04 | locus YDR297W, strain sur2, hits give low values 0.996 | locus YDR318W, strain mcm21, hits give low values 1.03 | locus YDR334W, strain swr1, hits give low values 1 | locus YDR335W, strain msn5, hits give low values 1 | locus YDR388W, hits give low values 1.03 | locus YDR392W, strain spt3, hits give low values 0.964 | locus YDR502C, strain sam2, hits give low values 1.02 | locus YEL003W, strain gim4, hits give low values 1 | locus YEL037C, strain rad23, hits give low values 1 | locus YEL061C, strain CIN8 (second series), hits give low values 0.997 | locus YEL061C, strain CIN8, hits give low values 1 | locus YER015W, strain faa2, hits give low values 0.983 | locus YER016W, strain bim1, hits give low values 1 | locus YER110C, hits give low values 1.03 | locus YER111C, strain swi4, hits give low values 0.995 | locus YER155C, strain BEM2 (second series), hits give low values 1.05 | locus YER155C, strain BEM2, hits give low values 0.999 | locus YER167W, strain BCK2, hits give low values 1.02 | locus YFR010W, strain ubp6, hits give low values 0.998 | locus YGL078C, strain dbp3, hits give low values 1.02 | locus YGL086W, strain mad1, hits give low values 0.997 | locus YGL167C, strain pmr1, hits give low values 0.998 | locus YGL173C, strain kem1, hits give low values 1 | locus YGL227W, strain vid30, hits give low values 0.991 | locus YGL240W, strain doc1, hits give low values 1.04 | locus YGL248W, strain PDE1, hits give low values 1.01 | locus YGL253W, strain hxk2, hits give low values 0.984 | locus YGR078C, strain PAC10, hits give low values 1 | locus YGR135W, strain pre9, hits give low values 1.02 | locus YGR252W, strain gcn5, hits give low values 1.05 | locus YHR013C, strain ard1, hits give low values 0.999 | locus YHR027C, strain rpn1, hits give low values 0.999 | locus YHR030C, strain SLT2, hits give low values 1.01 and 0.946 | locus YHR079C, strain IRE1 (second series), hits give low values 1.03 | locus YHR079C, strain IRE1, hits give low values 0.968 | locus YHR094C, strain hxt1, hits give low values 1.02 | locus YHR129C, strain ARP1, hits give low values 1.01 | locus YHR142W, strain chs7, hits give low values 0.944 | locus YHR200W, strain rpn10, hits give low values 1.03 | locus YIL066C, strain RNR3, hits give low values 0.999 | locus YIL073C, strain SPO22, hits give low values 1.1 | locus YIL125W, strain kgd1, hits give low values 1.01 | locus YIR030C, strain dcg1, hits give low values 1.03 | locus YJL092W, strain hpr5, hits give low values 1 | locus YJL095W, strain BCK1 (second series), hits give low values 0.99 | locus YJL095W, strain BCK1, hits give low values 1 and 0.959 | locus YJL115W, strain asf1, hits give low values 1 | locus YJL129C, strain trk1, hits give low values 0.999 | locus YJL134W, strain LCB3, hits give low values 1.01 | locus YJL154C, strain vps35, hits give low values 1 | locus YJL164C, strain tpk1, hits give low values 0.984 | locus YJL166W, strain qcr8, hits give low values 1 | locus YJL168C, strain set2, hits give low values 1.03 | locus YJL187C, strain SWE1 (second series), hits give low values 1.01 | locus YJL187C, strain SWE1, hits give low values 1.01 | locus YJR043C, strain POL32, hits give low values 1.01 | locus YJR066W, strain TOR1, hits give low values 0.935 | locus YJR075W, strain HOC1, hits give low values 1.02 | locus YKL009W, strain mrt4, hits give low values 1.02 | locus YKL068W, hits give low values 1.01 | locus YKL085W, strain MDH1 (second series), hits give low values 1.01 | locus YKL085W, strain MDH1, hits give low values 1.01 | locus YKL160W, strain elf1, hits give low values 1.01 | locus YKR001C, strain vps1, hits give low values 1.02 | locus YKR026C, strain gcn3, hits give low values 0.994 | locus YKR091W, strain srl3, hits give low values 0.994 | locus YLL001W, strain dnm1, hits give low values 0.985 | locus YLL026W, hits give low values 0.999 | locus YLL041C, strain sdh2, hits give low values 1.01 | locus YLR027C, strain aat2, hits give low values 1.01 | locus YLR039C, strain RIC1, hits give low values 1.09 | locus YLR058C, strain SHM2, hits give low values 1.01 | locus YLR102C, strain apc9, hits give low values 1.02 | locus YLR113W, strain HOG1, hits give low values 0.94 | locus YLR221C, strain rsa3, hits give low values 0.964 | locus YLR258W, strain gsy2, hits give low values 0.979 | locus YLR262C, strain YPT6 (second series), hits give low values 0.997 | locus YLR262C, strain YPT6, hits give low values 1.12 | locus YLR268W, strain sec22, hits give low values 1.04 | locus YLR320W, strain mms22, hits give low values 0.984 | locus YLR330W, strain CHS5, hits give low values 1.02 | locus YLR342W, strain FKS1 (second series), hits give low values 1.01 | locus YLR342W, strain FKS1, hits give low values 1 | locus YLR357W, strain rsc2, hits give low values 1.01 | locus YLR370C, strain arc18, hits give low values 0.979 | locus YLR371W, strain rom2, hits give low values 1.03 | locus YLR384C, strain iki3, hits give low values 1 | locus YLR418C, strain cdc73, hits give low values 1.06 | locus YML016C, strain PPZ1, hits give low values 1.01 | locus YML032C, strain rad52, hits give low values 1.03 | locus YML120C, strain ndi1, hits give low values 0.981 | locus YML124C, strain tub3, hits give low values 1.02 | locus YMR058W, strain fet3, hits give low values 1.01 | locus YMR078C, strain ctf18, hits give low values 1.02 | locus YMR125W, strain sto1, hits give low values 0.995 | locus YMR129W, hits give low values 1 | locus YMR205C, strain PFK2, hits give low values 0.992 | locus YMR223W, strain ubp8, hits give low values 1.02 | locus YMR231W, strain pep5, hits give low values 1.01 | locus YMR307W, strain GAS1, hits give low values 1.01 | locus YNL067W, strain RPL9B, hits give low values 1.02 | locus YNL071W, strain lat1, hits give low values 1.01 | locus YNL183C, strain NPR1, hits give low values 0.91 | locus YNL209W, strain ssb2, hits give low values 0.996 | locus YNL233W, strain BNI4, hits give low values 1.01 | locus YNL248C, strain rpa49, hits give low values 1.03 | locus YNL250W, strain rad50, hits give low values 1.03 | locus YNL271C, strain bni1, hits give low values 1.02 | locus YNL298W, strain CLA4, hits give low values 1.03 | locus YNL307C, strain MCK1, hits give low values 1.07 | locus YNL322C, strain KRE1 (second series), hits give low values 0.997 | locus YNR049C, strain mso1, hits give low values 1 | locus YNR052C, strain pop2, hits give low values 1.03 | locus YOL012C, strain htz1 0.664 | locus YOL147C, strain pex11, hits give low values 1.02 | locus YOR001W, strain rrp6, hits give low values 1.02 | locus YOR061W, strain CKA2, hits give low values 1 | locus YOR069W, strain VPS5, hits give low values 1.01 | locus YOR070C, strain gyp1, hits give low values 0.997 | locus YOR080W, strain dia2, hits give low values 1 | locus YOR083W, strain WHI5, hits give low values 0.997 | locus YOR106W, strain vam3, hits give low values 1.01 | locus YOR136W, strain idh2, hits give low values 1.05 | locus YOR144C, strain elg1, hits give low values 1.02 | locus YOR184W, strain ser1, hits give low values 1.03 | locus YOR231W, strain MKK1, hits give low values 0.965 | locus YOR265W, strain rbl2, hits give low values 1.01 | locus YOR270C, strain vph1, hits give low values 0.943 | locus YOR290C, strain snf2, hits give low values 0.996 | locus YOR316C, strain cot1, hits give low values 1.03 | locus YPL051W, strain arl3, hits give low values 0.997 | locus YPL078C, strain atp4, hits give low values 1.01 | locus YPL106C, strain sse1, hits give low values 0.967 | locus YPL240C, strain hsp82, hits give low values 0.99 | locus YPL256C, strain CLN2, hits give low values 0.933 | locus YPR119W, strain clb2, hits give low values 1.01 | locus YPR141C, strain kar3, hits give low values 1.02 | locus YPR163C, strain tif3, hits give low values 1.05 | locus YPR167C, strain met16, hits give low values 1.04 | strain wtn01, hits give low values 1.01
